Test results taken from PubChem BioAssay AID1159580 (chemical genetic matrix, 2015).
Several values for one entry are separate records, joined by “and”; a condition that tells them apart may be missing. Identical values can stand only once. The campaign covered roughly 5,500 compounds. About 2,000 (36%) were called active. Inconclusive results (about 18%) are left out. Some of the results follow. A number with no mark means an inactive call. No stated cut-off is given here; in the data, active means normalized growth mostly below about 0.91 (no sharp cut-off); inconclusive means no clear call, values can overlap the other calls; inactive means mostly above about 0.92.

Assay: chemical genetic growth profiling, strain panel (AID 1159580);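 further: tested at 20 µM; growth read once vehicle control cultures reached saturation at 30 °C; 1 = growth at the plate median or of vehicle wells; lower values mean less growth of the strain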
Conditions: S. cerevisiae deletion strains, growth OD

Cc1c(Cl)cccc1Nc1ccccc1C(=O)O
normalized growth (locus YAL021C, strain ccr4, hits give low values): 0.863 (active) | normalized growth (locus YAL026C, strain drs2, hits give low values): 0.805 (active) | normalized growth (locus YAL030W, strain snc1, hits give low values): 0.842 (active) | normalized growth (locus YBL061C, strain skt5, hits give low values): 0.81 (active) | normalized growth (locus YBR009C, strain hhf1, hits give low values): 0.82 (active) | normalized growth (locus YBR021W, strain FUR4, hits give low values): 0.74 (active) | normalized growth (locus YBR023C, strain chs3, hits give low values): 0.801 (active) | normalized growth (locus YBR171W, strain sec66, hits give low values): 0.729 (active) | normalized growth (locus YBR229C, strain ROT2, hits give low values): 0.848 (active) | normalized growth (locus YBR231C, strain swc5, hits give low values): 0.825 (active) | normalized growth (locus YBR279W, strain paf1, hits give low values): 0.839 (active) | normalized growth (locus YCL011C, strain gbp2, hits give low values): 0.83 (active) | normalized growth (locus YCL016C, strain dcc1, hits give low values): 0.827 (active) | normalized growth (locus YCL029C, strain bik1, hits give low values): 0.812 (active) | normalized growth (locus YCL061C, strain MRC1, hits give low values): 0.842 (active) | normalized growth (locus YCL069W, strain vba3, hits give low values): 0.815 (active) | normalized growth (locus YCR088W, strain abp1, hits give low values): 0.812 (active) | normalized growth (locus YDL005C, strain med2, hits give low values): 0.865 (active) | normalized growth (locus YDL035C, strain GPR1, hits give low values): 0.848 (active) | normalized growth (locus YDL040C, strain nat1, hits give low values): 0.83 (active) | normalized growth (locus YDL074C, strain BRE1, hits give low values): 0.75 (active) | normalized growth (locus YDL101C, strain DUN1, hits give low values): 0.929 | normalized growth (locus YDL134C, strain PPH21, hits give low values): 0.817 (active) | normalized growth (locus YDL185W, strain tfp1, hits give low values): 0.956 | normalized growth (locus YDL192W, strain arf1, hits give low values): 0.796 (active) | normalized growth (locus YDR001C, strain nth1, hits give low values): 0.804 (active) | normalized growth (locus YDR069C, strain doa4, hits give low values): 0.897 (active) | normalized growth (locus YDR101C, strain arx1, hits give low values): 0.835 (active) | normalized growth (locus YDR137W, strain rgp1, hits give low values): 0.464 (active) | normalized growth (locus YDR150W, strain NUM1, hits give low values): 0.836 (active) | normalized growth (locus YDR159W, strain sac3, hits give low values): 0.615 (active) | normalized growth (locus YDR162C, strain NBP2, hits give low values): 0.709 (active) | normalized growth (locus YDR195W, strain ref2): 1.15 [resistant] (active) | normalized growth (locus YDR297W, strain sur2, hits give low values): 0.835 (active) | normalized growth (locus YDR318W, strain mcm21, hits give low values): 0.793 (active) | normalized growth (locus YDR334W, strain swr1, hits give low values): 0.812 (active) | normalized growth (locus YDR335W, strain msn5, hits give low values): 0.836 (active) | normalized growth (locus YDR388W, hits give low values): 0.79 (active) | normalized growth (locus YDR392W, strain spt3, hits give low values): 0.225 (active) | normalized growth (locus YDR502C, strain sam2, hits give low values): 0.802 (active) | normalized growth (locus YEL003W, strain gim4, hits give low values): 0.839 (active) | normalized growth (locus YEL037C, strain rad23, hits give low values): 0.836 (active) | normalized growth (locus YEL061C, strain CIN8 (second series), hits give low values): 0.819 (active) | normalized growth (locus YEL061C, strain CIN8, hits give low values): 0.855 (active) | normalized growth (locus YER015W, strain faa2, hits give low values): 0.848 (active) | normalized growth (locus YER016W, strain bim1, hits give low values): 0.856 (active) | normalized growth (locus YER110C, hits give low values): 0.769 (active) | normalized growth (locus YER111C, strain swi4, hits give low values): 0.831 (active) | normalized growth (locus YER155C, strain BEM2 (second series), hits give low values): 0.595 (active) | normalized growth (locus YER155C, strain BEM2, hits give low values): 0.684 (active) | normalized growth (locus YER167W, strain BCK2, hits give low values): 0.812 (active) | normalized growth (locus YFR010W, strain ubp6, hits give low values): 0.876 (active) | normalized growth (locus YGL078C, strain dbp3, hits give low values): 0.958 | normalized growth (locus YGL086W, strain mad1, hits give low values): 0.815 (active) | normalized growth (locus YGL167C, strain pmr1, hits give low values): 0.757 (active) | normalized growth (locus YGL173C, strain kem1, hits give low values): 0.819 (active) | normalized growth (locus YGL227W, strain vid30, hits give low values): 0.808 (active) | normalized growth (locus YGL240W, strain doc1, hits give low values): 0.791 (active) | normalized growth (locus YGL248W, strain PDE1, hits give low values): 0.841 (active) | normalized growth (locus YGL253W, strain hxk2, hits give low values): 0.706 (active) | normalized growth (locus YGR078C, strain PAC10, hits give low values): 0.814 (active) | normalized growth (locus YGR135W, strain pre9, hits give low values): 0.792 (active) | normalized growth (locus YGR252W, strain gcn5, hits give low values): 0.609 (active) | normalized growth (locus YHR013C, strain ard1, hits give low values): 0.854 | normalized growth (locus YHR027C, strain rpn1, hits give low values): 0.843 (active) | normalized growth (locus YHR030C, strain SLT2, hits give low values): 0.827 (active) and 0.555 (active) | normalized growth (locus YHR079C, strain IRE1 (second series), hits give low values): 0.793 (active) | normalized growth (locus YHR079C, strain IRE1, hits give low values): 0.633 (active) | normalized growth (locus YHR094C, strain hxt1, hits give low values): 0.796 (active) | normalized growth (locus YHR129C, strain ARP1, hits give low values): 0.837 (active) | normalized growth (locus YHR142W, strain chs7, hits give low values): 0.586 (active) | normalized growth (locus YHR200W, strain rpn10, hits give low values): 0.789 (active) | normalized growth (locus YIL066C, strain RNR3, hits give low values): 0.839 (active) | normalized growth (locus YIL073C, strain SPO22, hits give low values): 0.776 | normalized growth (locus YIL125W, strain kgd1, hits give low values): 0.966 | normalized growth (locus YIR030C, strain dcg1, hits give low values): 0.792 (active) | normalized growth (locus YJL092W, strain hpr5, hits give low values): 0.814 (active) | normalized growth (locus YJL095W, strain BCK1 (second series), hits give low values): 0.828 (active) | normalized growth (locus YJL095W, strain BCK1, hits give low values): 0.594 (active) and 0.648 (active) | normalized growth (locus YJL115W, strain asf1, hits give low values): 0.854 (active) | normalized growth (locus YJL129C, strain trk1, hits give low values): 0.442 (active) | normalized growth (locus YJL134W, strain LCB3, hits give low values): 0.842 (active) | normalized growth (locus YJL154C, strain vps35, hits give low values): 0.845 (active) | normalized growth (locus YJL164C, strain tpk1, hits give low values): 0.803 (active) | normalized growth (locus YJL166W, strain qcr8, hits give low values): 0.756 (active) | normalized growth (locus YJL168C, strain set2, hits give low values): 0.797 (active) | normalized growth (locus YJL187C, strain SWE1 (second series), hits give low values): 0.851 (active) | normalized growth (locus YJL187C, strain SWE1, hits give low values): 0.832 (active) | normalized growth (locus YJR043C, strain POL32, hits give low values): 0.867 | normalized growth (locus YJR066W, strain TOR1, hits give low values): 0.731 (active)
